Test results taken from the supplement of paper PMC12636033.
± gives the standard deviation of the averaged measurements. The full ranking holds about 33,000 sequences; the median of “E-score (rank enrichment, -0.5 to 0.5)” is about -0.0028, and the highest 2% start at about 0.23. For the sample, the highest values were picked, then their nearest neighbours and some sequences at random.

test system: 2Sb-muMax20 (muMax20 with two 1,3-bis(methyl)benzene Cys staples, A13C/A17C and Q88C/A92C, C-terminal Lys); assay: PBM 8-mer E-score (E-score (rank enrichment, -0.5 to 0.5)); higher = stronger preferential binding
Method: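 Protein binding microarray (universal PBM chip covering all 10-mers in fixed probe flanks) with chemically synthesized human Max(13-93) bHLH-LZ analogs (not full-length Max) bearing noncanonical residues (hArg, Tha, Aib, Nle at 65) and aromatic Cys staples. Read-out per 8-mer (and its reverse complement): E-score (rank-based enrichment, -0.5 to 0.5) and Z-score of median probe intensity.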

Sequence | PBM 8-mer E-score
ATCCCCCC | -0.321 ± 0.063
ACTGCATG | 0.0264 ± 0.067
CCCGTCGA | -0.109 ± 0.064
GTGCCGCA | -0.0229 ± 0.078
CGTGGAAC | -0.0767 ± 0.0022
AATTATTA | 0.18 ± 0.032
AGGAAGGC | -0.0526 ± 0.077
AGAAACAC | 0.0175 ± 0.091
ATTGCATA | 0.228 ± 0.028
CCTTTATA | 0.0289 ± 0.054
AGCGATCA | -0.298 ± 0.021
GGGTGTAA | 0.0984 ± 0.049
CATTGGGC | -0.173 ± 0.044
AGTTTCAC | 0.045 ± 0.0036
ACACGTAG | 0.0467 ± 0.016
ATCATAAT | 0.232 ± 0.024
GAATCTAC | 0.0758 ± 0.0052
GGGGGTAA | -0.0157 ± 0.073
ATATGGGG | 0.255 ± 0.0087
AGTCATTC | 0.129 ± 0.077
AGCAGACA | -0.0463 ± 0.0083
AAACCTAT | -0.107 ± 0.033

Sequence | PBM 8-mer E-score
ATAAATAA | 0.111 ± 0.012
ATACGTAC | 0.16 ± 0.0041
ACCCCATG | 0.253 ± 0.019
CTTGGGAA | -0.0626 ± 0.05
AGCATGCA | 0.3172 ± 0.00083
CTTAGCCA | -0.0016 ± 0.011
ATGAAATC | 0.137 ± 0.039
AAATACCT | 0.11169 ± 4.2e-05
CGAATTAA | 0.00973 ± 0.029
CCGTATAC | 0.0522 ± 0.032
ATTAATTA | 0.263 ± 0.034
CACTAGAG | -0.0261 ± 0.065
CAGTAAGG | -0.0281 ± 0.052
GGCGCAAC | -0.0786 ± 0.013
AATAGGAA | -0.0166 ± 0.01
TCGTGAAA | -0.2052 ± 0.00053
CCGGCCCC | -0.0874 ± 0.098
AAAGCAAC | 0.0449 ± 0.04
GGGGTCAA | 0.109 ± 0.11
ATTCCCCA | 0.345 ± 0.0051
GACATACC | -0.168 ± 0.044
CAAGCGCA | 0.27 ± 0.03

Sequence | PBM 8-mer E-score
AGCGACCG | -0.22 ± 0.0069
CAATACCC | 0.216 ± 0.021
CAGCTGAA | -0.0746 ± 0.0082
TATACAAA | 0.176 ± 0.037
GGTCTCTA | -0.0733 ± 0.014
ATTATACA | 0.0477 ± 0.0088
ACTCTGTC | -0.111 ± 0.023
CACCCCAA | 0.292 ± 0.059
CACGAGGA | -0.017 ± 0.031
CATAAAAG | 0.00379 ± 0.14
AGTAGAAA | 0.1174 ± 0.00047
ACATCCTC | 0.028 ± 0.067
TACATACA | 0.235 ± 0.031
AACTTTGT | 0.12 ± 0.0076
AGATGATC | -0.147 ± 0.013
AAGTATAA | 0.196 ± 0.052
GGCCAAAC | -0.0918 ± 0.032
GGAACACC | -0.18 ± 0.026
CAACCCCC | -0.167 ± 0.046
AGTTGGGG | 0.235 ± 0.015
AGGTGGAA | -0.00713 ± 0.04
ACGGTCTC | -0.174 ± 0.083

Sequence | PBM 8-mer E-score
GCTATATA | 0.173 ± 0.019
AGCCCCAA | 0.2458 ± 0.001
AGCGATCC | -0.145 ± 0.057
ACAATTAC | 0.194 ± 0.031
CCAAACTA | 0.234 ± 0.0031
GAACCTTA | 0.14 ± 0.038
CTAAGTAC | 0.0248 ± 0.0083
ACACGTGC | 0.409 ± 0.0079
AACATATA | 0.237 ± 0.031
ATAAGAAC | 0.239 ± 0.022
ATACACAC | 0.0901 ± 0.038
TGGGATAA | 0.0797 ± 0.017
CTCTAATA | 0.0986 ± 0.022
CACTATTA | 0.133 ± 0.036
AGTAATAG | 0.255 ± 0.043
AAGGCCCC | 0.068 ± 0.039
AAAATCAC | 0.28 ± 0.019
ACCTAGTG | 0.109 ± 0.023
CCAAATGG | -0.0949 ± 0.091
ACGTATGA | 0.127 ± 0.02
CCCGACAC | -0.0833 ± 0.071
AATGTTGA | 0.0172 ± 0.078
